Experimental data from PubChem BioAssay (Tox21).
Records with an inconclusive call do not appear. A call without a number means that no potency is given here. Active and inactive are the calls of the source. Calls follow the shape of the dose curve; as a rule, active = well fitted cell-killing curve with a large enough effect in the repeat runs; inconclusive = weak or mixed curves, or effect the other way; inactive = flat fitted curve, though single readings scatter.

Key:
[1] = cAMP Responsive Elements (CRE) small molecule antagonists, cell-based qHTS assay: qHTS cell viability counter screen (AID 2060913); also: nearly all actives have a fitted effect of over 40% in size
In short: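 CRE-bla HEK293T cells were seeded in assay medium with 10% dialyzed FBS, incubated 18 hrs at 37 C, then exposed to compounds plus 0.25 uM final NKH477 for 3 hrs. Viability was read by CellTiter-Glo luminescence after 30 min, in the same wells.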

[2] = cAMP Responsive Elements (CRE) small molecule agonists, cell-based qHTS assay: qHTS cell viability counter screen (AID 2060914); also: nearly all actives have a fitted effect of over 50% in size
In short: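 Luminescence read-out (CellTiter-Glo, 30 min RT) of ATP-based viability in CRE-bla HEK 293T cells, run in the same wells as the β-lactamase reporter assay after 3 h compound treatment at 37 °C.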

Row | Compound | Potency [1] | Potency [2]
1 | CC1=C(O)C(=O)OC1C (stereo unspecified) | inactive | inactive
2 | O=C1CCCc2c1cc1ccc3cccc4ccc2c1c34 | inactive | inactive
3 | CNC(=O)c1c(I)c(NC(C)=O)c(I)c(C(=O)O)c1I | inactive | inactive
